This passage reports Potency and outcome results from PubChem BioAssay (NCATS).

Values joined by “and” are separate entries in the source; they are usually repeats but may differ in a detail not shown here. Equal entries are not always repeated. Records with an inconclusive call do not appear. Where a call stands in place of a potency, no number is given. Some structures have more than one record in an assay (separate samples or runs), and their calls can disagree. Active and inactive are the calls of the source. Unless noted, calls follow the shape of the dose curve; as a rule, active = well fitted curve in the direction sought with a large enough effect; inconclusive = small, poorly fitted or top-dose-only effect, or another doubt; inactive = no such curve, though single readings can be large; an effect the other way counts as inactive or inconclusive.

The target in assay [1] is Guanine nucleotide-binding protein G(i) subunit alpha-1 (Homo sapiens) (UniProt P63096). The assay is described as follows: qHTS Assay for Inhibitors of RGS12 GoLoco Motif Activity (Green Fluorophore) (AID 879).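 Also: negative values mean loss of peptide binding seen as reduced polarization.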 The method, boiled down: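 Fluorescence polarization assay: 50 nM Gαi1 with 10 nM FITC-labeled RGS12 GoLoco peptide in 10 mM Tris pH 7.5, 150 mM NaCl, 0.1 mM GDP, 0.05% NP40, 10 min at room temperature with compound.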
Background: Quantitative high-throughput screening tests each substance at several concentrations.

Assay [2] can be described thus: Confirmation and Secondary Assay for Modulators of Hemoglobin Beta Chain Splicing at IVS2 654 locus (AID 910).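 Also: per-well total GFP intensity by laser scanning cytometry after 2-day treatment.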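 Also: potency is read from the fitted curve at half-maximal effect; potency of activators that raise GFP signal by restoring correct splicing.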 The method, boiled down: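 HeLa cells stably carrying EGFP interrupted by mutant beta-globin IVS2-654 intron (CMV-driven) were treated with compound for 2 days at 37C; corrected splicing was scored as total peak GFP intensity per well (488 nm excitation, 500-520 nm emission).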

The nature of assay [3]: Confirmation and Secondary Assay for Modulators of Hemoglobin Beta Chain Splicing at IVS2 705 locus (AID 930).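 Also: HeLa cells stably expressing the EGFP-705 splicing reporter; series mostly up to about 46 µM.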 The method, boiled down: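 Assay measures total GFP intensity per well in HeLa EGFP-705 cells after 2 days with compound; mis-splicing normally truncates EGFP, so fluorescence indicates corrected splicing.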
Assay [4] addresses Pyruvate kinase (Leishmania mexicana) (UniProt Q27686). The assay is described as follows: qHTS Validation Assay for Inhibitors of Leishmania Mexicana Pyruvate Kinase (AID 945). The method, boiled down: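 Pyruvate kinase activity of E451W LmPYK (0.2 nM) was followed as ATP output after 1 h at room temperature with 0.5 mM PEP and 0.1 mM ADP, detected by PKLight luminescence.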

In assay [5] the target is Cytochrome P450 2C9 (Homo sapiens) (UniProt P11712). The assay is described as follows: qHTS Assay for Inhibitors and Substrates of Cytochrome P450 2C9 (AID 883). Also: nearly all actives have a fitted effect of over 60% in size. The method, boiled down:
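CYP2C9 deoxyluciferin hydroxylation, 37C, 60 min with NADPH regeneration; 10nM enzyme, 100uM Luciferin-H (KM). Glo detection reagent stopped reaction; luminescence normalized to sulphaphenazole (57uM) full inhibition.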

In assay [6] the target is Cytochrome P450 3A4 (Homo sapiens) (UniProt P08684). The assay is described as follows: qHTS Assay for Activators of Cytochrome P450 3A4 (AID 885). Also: nearly all actives have a fitted effect of over 65% in size. Also: potency is read from the fitted curve at half-maximal effect. The method, boiled down:
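Steps: enzyme/substrate mix dispensed; compound added, 10 min RT; NADPH regeneration solution added, 60 min RT; luciferin detection buffer stops reaction; 20 min later luminescence measured.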

The nature of assay [7]: qHTS Assay for Identification of Small Molecule Antagonists for NFkB Signaling Pathway (AID 895; active = well fitted inhibition curve with a large enough effect in the signal ratio, with a control signal flat, not every such curve was filed as active; the % refers to the signal ratio; also: potency is read from the fitted curve at half-maximal effect). The method, boiled down:
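NFkB-bla ME-180 cervical carcinoma cells with beta-lactamase reporter under NFkB response element; compounds added, then TNF alpha at 10 pM final (EC50), 5 h at 37 C. LiveBLAzer substrate 2 h, room temperature; emission 460/530 nm at 405 nm excitation.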

Assay [8] concerns the target Cytochrome P450 2C19 (Homo sapiens) (UniProt P33261). The assay is described as follows: qHTS Assay for Inhibitors and Substrates of Cytochrome P450 2C19 (AID 899). Also: nearly all actives have a fitted effect of over 60% in size. The method, boiled down:
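In 50mM KPO4, the reaction held 5nM enzyme and KM-level (10uM) Luciferin-H EGE; it ran 60 min at 37C after NADPH regeneration and a 10 min compound preincubation. Luminescence values were scaled to 57uM ketoconazole as complete inhibition.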

For assay [9], the target named is Cytochrome P450 3A4 (Homo sapiens) (UniProt P08684). The assay is described as follows: qHTS Assay for Inhibitors and Substrates of Cytochrome P450 3A4 (AID 884). Also: series mostly up to about 57 µM; nearly all actives have a fitted effect of over 50% in size. The method, boiled down:
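20 nM human CYP3A4 with 25 uM Luciferin-PPXE (at KM) in 200 mM KPO4, preincubated 10 min with compound; NADPH regeneration started a 60 min RT reaction. Luciferin detected by luminescence, normalized to 57 uM ketoconazole as full inhibition.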

Assay [10] addresses Cytochrome P450 2D6 (Homo sapiens) (UniProt P10635). The assay is described as follows: qHTS Assay for Inhibitors and Substrates of Cytochrome P450 2D6 (AID 891). Also: nearly all actives have a fitted effect of over 60% in size. Also: potency is read from the fitted curve at half-maximal effect. The method, boiled down: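 Human CYP2D6 (5 nM) with 30 uM Luciferin-ME EGE (at Km) in 100 mM KPO4, compound preincubated 10 min, then NADPH regeneration system for 60 min at room temperature. Luciferin read by luminescence; normalized to 1.43 uM quinidine.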

Assay [11] can be described thus: qHTS Assay for Identification of Small Molecule Agonists for Thrombopoietin (TPO) Signaling Pathway (AID 917). The method, boiled down: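 Murine Ba/F3 cells stably expressing human TPO receptor and a Glycoprotein IIb promoter–luciferase reporter were IL-3-starved overnight, then treated with compounds plus TPO (26 pM final, its EC50) for 24 hrs at 37 C; luminescence was read.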

A short description of assay [12]: qHTS Assay for Identification of Small Molecule Antagonists for Thrombopoietin (TPO) Signaling Pathway (AID 918). Also: potency is read from the fitted curve at half-maximal effect; nearly all actives have a fitted effect of over 60% in size. The settings on record: TPO-dependent cell signaling reporter, antagonist mode. The method, boiled down: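 First, Ba/F3 reporter cells expressing human TPO receptor were held overnight without IL-3. Next, compound and 26 pM TPO were added. After 24 hrs incubation at 37 C, luciferase luminescence under the Glycoprotein IIb promoter was recorded.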

The target of assay [13] is Muscarinic acetylcholine receptor M1 (Rattus norvegicus) (UniProt P08482). The assay is described as follows: qHTS Assay for Antagonists of Acetylcholine Muscarinic M1 Receptor: Measurement of IP-One Response (AID 944). Also: nearly all actives have a fitted effect of over 75% in size. Also: potency is read from the fitted curve at half-maximal effect. The method, boiled down:
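Steps: plate transfected CHO-M1 cells overnight; add test compound, 10 min; add carbachol (200 nM, EC80) in stimulation buffer with LiCl; incubate 30 min; add labelled IP1 tracer and anti-IP1 antibody in lysis buffer; read HTRF after 10 min.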

Chain of Muscarinic acetylcholine receptor M1 (Rattus norvegicus) (P08482 whole entry, looked up): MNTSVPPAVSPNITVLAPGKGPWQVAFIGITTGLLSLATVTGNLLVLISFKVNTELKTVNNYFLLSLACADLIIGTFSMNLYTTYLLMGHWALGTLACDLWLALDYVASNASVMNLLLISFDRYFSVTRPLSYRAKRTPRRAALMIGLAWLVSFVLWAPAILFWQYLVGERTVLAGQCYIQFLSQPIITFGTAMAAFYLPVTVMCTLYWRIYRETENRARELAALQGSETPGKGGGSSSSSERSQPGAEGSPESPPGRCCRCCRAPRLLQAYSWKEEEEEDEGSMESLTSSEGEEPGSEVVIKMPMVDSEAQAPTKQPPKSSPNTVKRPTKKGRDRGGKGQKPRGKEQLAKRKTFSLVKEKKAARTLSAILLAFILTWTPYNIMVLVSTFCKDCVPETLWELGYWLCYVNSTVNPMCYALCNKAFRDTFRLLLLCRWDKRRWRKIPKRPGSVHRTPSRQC
Chain of Cytochrome P450 3A4 (Homo sapiens) (P08684 whole entry, looked up): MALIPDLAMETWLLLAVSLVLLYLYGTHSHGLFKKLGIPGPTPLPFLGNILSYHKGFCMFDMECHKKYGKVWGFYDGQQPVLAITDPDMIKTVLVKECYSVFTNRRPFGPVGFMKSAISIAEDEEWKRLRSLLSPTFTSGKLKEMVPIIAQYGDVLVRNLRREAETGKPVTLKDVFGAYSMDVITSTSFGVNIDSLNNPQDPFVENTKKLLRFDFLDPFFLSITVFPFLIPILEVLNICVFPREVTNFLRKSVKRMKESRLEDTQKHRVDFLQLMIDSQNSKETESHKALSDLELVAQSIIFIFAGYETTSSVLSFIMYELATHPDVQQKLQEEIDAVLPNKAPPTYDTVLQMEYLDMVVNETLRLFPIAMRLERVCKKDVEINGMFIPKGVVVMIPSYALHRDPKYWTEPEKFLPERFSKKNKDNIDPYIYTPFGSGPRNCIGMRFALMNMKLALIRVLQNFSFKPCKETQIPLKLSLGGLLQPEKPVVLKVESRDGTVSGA
Chain of Cytochrome P450 2C19 (Homo sapiens) (P33261 whole entry, looked up): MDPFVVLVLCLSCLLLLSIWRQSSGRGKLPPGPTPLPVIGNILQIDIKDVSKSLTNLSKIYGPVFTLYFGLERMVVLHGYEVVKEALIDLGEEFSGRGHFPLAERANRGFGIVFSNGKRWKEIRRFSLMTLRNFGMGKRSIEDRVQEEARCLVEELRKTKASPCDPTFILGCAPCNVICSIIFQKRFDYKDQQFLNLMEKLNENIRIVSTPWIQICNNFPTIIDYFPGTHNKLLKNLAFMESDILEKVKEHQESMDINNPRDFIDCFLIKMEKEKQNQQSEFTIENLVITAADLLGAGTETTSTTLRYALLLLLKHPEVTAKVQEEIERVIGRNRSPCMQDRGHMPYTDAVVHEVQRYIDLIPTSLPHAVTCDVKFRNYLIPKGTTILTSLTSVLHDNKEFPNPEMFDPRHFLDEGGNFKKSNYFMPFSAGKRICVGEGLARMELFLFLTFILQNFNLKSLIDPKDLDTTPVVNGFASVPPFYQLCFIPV
Chain of Cytochrome P450 2D6 (Homo sapiens) (P10635 whole entry, looked up): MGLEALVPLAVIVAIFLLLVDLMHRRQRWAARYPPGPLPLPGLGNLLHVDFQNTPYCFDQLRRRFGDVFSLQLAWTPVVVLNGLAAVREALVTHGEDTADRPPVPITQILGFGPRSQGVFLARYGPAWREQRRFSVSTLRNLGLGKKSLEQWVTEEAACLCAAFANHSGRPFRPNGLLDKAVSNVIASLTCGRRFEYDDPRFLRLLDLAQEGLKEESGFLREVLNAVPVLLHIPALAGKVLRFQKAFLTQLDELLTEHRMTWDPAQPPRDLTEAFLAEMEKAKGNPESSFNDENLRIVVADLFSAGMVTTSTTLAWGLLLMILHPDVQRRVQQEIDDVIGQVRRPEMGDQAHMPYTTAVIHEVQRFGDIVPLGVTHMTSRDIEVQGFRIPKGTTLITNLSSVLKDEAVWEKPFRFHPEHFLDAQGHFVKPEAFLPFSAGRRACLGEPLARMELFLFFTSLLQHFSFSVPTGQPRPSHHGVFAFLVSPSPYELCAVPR
Chain of Guanine nucleotide-binding protein G(i) subunit alpha-1 (Homo sapiens) (P63096 whole entry, looked up): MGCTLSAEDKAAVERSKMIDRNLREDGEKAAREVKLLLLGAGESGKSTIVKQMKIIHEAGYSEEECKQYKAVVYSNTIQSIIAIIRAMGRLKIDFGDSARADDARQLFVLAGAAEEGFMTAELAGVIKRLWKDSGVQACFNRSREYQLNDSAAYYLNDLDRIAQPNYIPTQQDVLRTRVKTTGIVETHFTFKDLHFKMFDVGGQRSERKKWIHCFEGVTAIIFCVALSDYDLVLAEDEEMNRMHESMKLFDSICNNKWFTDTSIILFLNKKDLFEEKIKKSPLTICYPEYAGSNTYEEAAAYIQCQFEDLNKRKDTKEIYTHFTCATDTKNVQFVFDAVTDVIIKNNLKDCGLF
Chain of Pyruvate kinase (Leishmania mexicana) (Q27686 2-499 E452W): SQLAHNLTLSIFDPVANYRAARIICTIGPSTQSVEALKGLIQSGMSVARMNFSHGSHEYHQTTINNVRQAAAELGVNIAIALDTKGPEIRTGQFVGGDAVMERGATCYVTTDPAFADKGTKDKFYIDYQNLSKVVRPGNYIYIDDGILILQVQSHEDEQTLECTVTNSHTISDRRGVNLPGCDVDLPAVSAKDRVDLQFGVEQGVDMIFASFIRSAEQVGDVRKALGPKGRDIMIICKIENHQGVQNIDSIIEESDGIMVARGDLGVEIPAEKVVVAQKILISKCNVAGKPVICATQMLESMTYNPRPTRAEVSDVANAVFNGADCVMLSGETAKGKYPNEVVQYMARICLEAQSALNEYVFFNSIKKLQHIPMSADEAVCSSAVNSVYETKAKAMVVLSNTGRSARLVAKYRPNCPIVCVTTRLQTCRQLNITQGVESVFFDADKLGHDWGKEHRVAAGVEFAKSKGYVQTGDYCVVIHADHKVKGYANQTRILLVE
Chain of Cytochrome P450 2C9 (Homo sapiens) (P11712 whole entry, looked up): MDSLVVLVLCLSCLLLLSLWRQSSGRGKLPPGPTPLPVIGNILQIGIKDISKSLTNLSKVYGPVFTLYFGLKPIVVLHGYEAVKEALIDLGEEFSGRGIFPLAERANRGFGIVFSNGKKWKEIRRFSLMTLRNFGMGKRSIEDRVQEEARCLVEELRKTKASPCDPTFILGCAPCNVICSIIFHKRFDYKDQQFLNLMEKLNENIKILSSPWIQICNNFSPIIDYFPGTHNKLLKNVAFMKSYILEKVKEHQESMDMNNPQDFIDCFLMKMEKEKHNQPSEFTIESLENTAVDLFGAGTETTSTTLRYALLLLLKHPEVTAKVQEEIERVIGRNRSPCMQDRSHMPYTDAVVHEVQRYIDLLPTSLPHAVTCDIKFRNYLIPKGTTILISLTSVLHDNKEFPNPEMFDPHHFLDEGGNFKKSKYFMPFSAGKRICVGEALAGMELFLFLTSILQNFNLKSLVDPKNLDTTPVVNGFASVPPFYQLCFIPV

As for `CNCCCC12CCC(c3ccccc31)c1ccccc12`, the Potency entry in assay [1], in [2] and in assay [4] was “inactive” in each case. In addition, in assay [3], the result was inactive.

For the molecule `CN(C)CCCN1c2ccccc2CCc2ccc(Cl)cc21`, the Potency entry in assay [5], in [6], in assay [7], in assay [8] and in assay [4] was “inactive” each time. In assay [3], the call was inactive.

On to `CCOC(=O)c1ncn2c1CN(C)C(=O)c1cc(F)ccc1-2`, for which the Potency entry in assay [5], in assay [10], in assay [8] and in assay [4] was “inactive” each time. Further, the molecule was classed as inactive in assay [9].

On to `CN1CCN(CCCN2c3ccccc3Sc3ccc(Cl)cc32)CC1`, for which the Potency entry in assay [1], in [2] and in assay [4] was “inactive” in each case. Further, the Potency in [10] was 398 nM (active) and 794 nM (active). In addition, in assay [3], the molecule was classed as inactive.

With `CC[C@@]1(O)C(=O)OCc2c1cc1n(c2=O)Cc2cc3c(CN(C)C)c(O)ccc3nc2-1`, the call in assay [9] and in assay [3] was inactive. In assay [2], the Potency was 12.6 µM (active).

On to `CC(=O)OCC(CCn1cnc2cnc(N)nc21)COC(C)=O`, for which the call in assay [9] and in [3] was inactive.

As to `CCC1(C)CC(=O)NC1=O` (configuration not stated), the molecule was classed as inactive in [9] and in assay [3].

Regarding `CN1CCC(=C2c3ccccc3CC(=O)c3sccc32)CC1`, the outcome in assay [9] and in [3] was inactive. Also, in assay [10], the Potency was 7.94 µM (active) and 3.16 µM (active) and 5.01 µM (active). In addition, the Potency result in [11] and in assay [4] was “inactive” each time.

On to `Nc1nc2c(ncn2COC(CO)CO)c(=O)[nH]1`, for which the Potency result in assay [1] and in assay [4] was “inactive” throughout.

On to `COc1cc2nc(N3CCN(C(=O)c4ccco4)CC3)nc(N)c2cc1OC`, for which the Potency result in assay [5] and in [10] was “inactive” each time. In addition, in assay [9], the outcome was inactive. Further, the Potency in assay [6] is 12.6 µM (active).

For `CC12CC3CC(C)(C1)CC(N)(C3)C2`, the outcome in assay [9] and in [3] was inactive. Also, the Potency entry in assay [2] is “inactive”.

As to `Nc1nnc(-c2cccc(Cl)c2Cl)c(N)n1`, the Potency result in assay [10] is “inactive and 6.31 µM (active)”. Also, the Potency entry in assay [7] and in [4] was “inactive” each time.

As to `CC1COc2c(N3CCN(C)CC3)c(F)cc3c(=O)c(C(=O)O)cn1c23` (configuration not stated), the call in assay [3] was inactive.

Regarding `OCCN1CCN(CCCN2c3ccccc3Sc3ccc(C(F)(F)F)cc32)CC1`, the molecule was classed as inactive in assay [3]. Besides, the Potency result in [4] is “inactive”.

For the molecule `O=C1c2c(O)ccc(O)c2C(=O)c2c(NCCNCCO)ccc(NCCNCCO)c21`, the Potency in assay [7] is 2 µM (active); in assay [12] it was 0.0251 µM (active); in [13], 5.01 µM (active). Further, the result in [3] was inactive.

With `NC12CC3CC(CC(C3)C1)C2`, in assay [11], the Potency entry was “inactive”. Further, the molecule was classed as inactive in [3].

For `CN1CCN2c3ccccc3Cc3ccccc3C2C1` (configuration not stated), the Potency result in assay [6] was “inactive”. In assay [3], the call was inactive.

With `COc1ccccc1OCCNCC(O)COc1cccc2[nH]c3ccccc3c12` (configuration not stated), the Potency result in assay [2] is “inactive”. In assay [3], the call was inactive.

Consider `CCCCc1oc2ccccc2c1C(=O)c1cc(I)c(OCCN(CC)CC)c(I)c1`, for which, in [3], the result was inactive. Further, the Potency entry in assay [13] and in [4] was “inactive” throughout.

Take `COc1ccccc1OCC(O)CN1CCN(CC(=O)Nc2c(C)cccc2C)CC1` (configuration not stated): in assay [3], the result was inactive.

As to `O=C(c1ccc(OCCN2CCCCC2)cc1)c1c(-c2ccc(O)cc2)sc2cc(O)ccc12`, in assay [12], the Potency was 15.8 µM (active). Moreover, in assay [4], the Potency result is “inactive”.

Consider `Cc1cc(C(C)(C)C)c(O)c(C)c1CC1=NCCN1`, for which the Potency result in [6], in assay [8] and in assay [4] was “inactive” in each case. Moreover, in [10], the Potency is 3.98 µM (active) and 39.8 nM (active). In assay [3], the molecule was classed as inactive.

`O=C(CCCN1CCC(O)(c2ccc(Cl)cc2)CC1)c1ccc(F)cc1`: the molecule was called inactive in [3]. In addition, in assay [4], the Potency result is “inactive”.

`CN(C)c1nc(N(C)C)nc(N(C)C)n1`: the Potency result in assay [7], in assay [11] and in assay [4] was “inactive” each time. Further, the outcome in assay [3] was inactive.

In the case of `CN1CCN(C2=Nc3cc(Cl)ccc3Nc3ccccc32)CC1`, the Potency result in [2] and in [4] was “inactive” each time. For the same molecule, the result in [3] was inactive.

On to `O=C(c1ccc(F)cc1)C1CCN(CCn2c(=O)[nH]c3ccccc3c2=O)CC1`, for which the outcome in assay [3] was inactive. In addition, the Potency result in assay [13] and in assay [4] was “inactive” each time.

`CN1CCC(=C2c3ccccc3C=Cc3ccccc32)CC1`: the Potency in assay [10] was 2.51 µM (active) and 3.98 µM (active). The Potency entry in assay [4] was “inactive”.
